The values below come from PubChem BioAssay (NCATS).

Records with an inconclusive call do not appear. Activity calls are given as the source filed them. Unless noted, calls come from the whole dose curve; as a rule, active = well fitted curve in the direction sought with a large enough effect; inconclusive = small, poorly fitted or top-dose-only effect, or another doubt; inactive = no such curve, though single readings can be large; an effect the other way counts as inactive or inconclusive.

Chain of 3',5'-cyclic-AMP phosphodiesterase 4B (Homo sapiens) (Q07343 whole entry, looked up): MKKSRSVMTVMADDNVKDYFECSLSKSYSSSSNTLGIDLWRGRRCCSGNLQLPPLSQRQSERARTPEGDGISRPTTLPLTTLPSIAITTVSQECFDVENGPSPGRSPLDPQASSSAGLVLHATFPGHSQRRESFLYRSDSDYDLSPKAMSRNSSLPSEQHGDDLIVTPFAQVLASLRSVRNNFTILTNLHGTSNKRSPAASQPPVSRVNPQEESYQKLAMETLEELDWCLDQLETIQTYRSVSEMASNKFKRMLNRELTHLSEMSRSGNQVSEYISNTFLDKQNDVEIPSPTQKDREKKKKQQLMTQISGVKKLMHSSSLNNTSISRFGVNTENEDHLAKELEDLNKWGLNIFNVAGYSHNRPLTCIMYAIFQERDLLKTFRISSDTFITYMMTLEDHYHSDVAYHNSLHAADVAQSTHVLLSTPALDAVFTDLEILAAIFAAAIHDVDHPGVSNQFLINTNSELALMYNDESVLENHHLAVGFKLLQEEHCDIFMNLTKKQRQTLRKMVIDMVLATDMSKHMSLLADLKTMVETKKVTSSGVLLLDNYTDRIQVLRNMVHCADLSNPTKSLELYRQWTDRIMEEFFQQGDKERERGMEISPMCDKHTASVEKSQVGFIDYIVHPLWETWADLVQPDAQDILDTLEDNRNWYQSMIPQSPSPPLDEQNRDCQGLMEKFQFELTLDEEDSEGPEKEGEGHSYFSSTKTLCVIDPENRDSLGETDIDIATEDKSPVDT

The target in the first assay is 3',5'-cyclic-AMP phosphodiesterase 4B (Homo sapiens) (UniProt Q07343). The assay can be described thus: qHTS Assay for Inhibitors of PDE-IV (AID 607; active = well fitted activation curve with a large enough effect in the main read-out, with a control signal flat, not every such curve was filed as active; note: % of control where 0% means no effect). The settings on record: HEK293 ACTOne CNG channel cells, membrane potential fluorescence; series mostly up to 22.9 µM; activation (PDE inhibition): at the top concentration. The procedure, abridged:
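Cell-based read-out of cAMP via a modified cyclic nucleotide-gated channel and membrane potential dye (535/590 nm) in HEK293 cells expressing PDE4 endogenously. Compounds tested up to 22.9 uM final; 100 uM RO 20-1724 reference.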
A general note: qHTS replaces the single test concentration by a dilution series.
On to `CN[C@@H]1C[C@@H](c2ccc(Cl)c(Cl)c2)c2ccccc21`, for which the “activation (PDE inhibition)” value is 28.5% (inactive).
For `NCCc1c[nH]c2ccc(O)cc12`, the Potency entry is “inactive”.
`Cc1c(C(=O)c2cccc3ccccc23)c2cccc3c2n1[C@H](CN1CCOCC1)CO3`: the “activation (PDE inhibition)” value is 22.3% (inactive).
`NCc1cc(=O)[nH]o1`: the Potency result is “inactive”.
Turning to `C[C@]12N[C@H](Cc3ccccc31)c1ccccc12`, the “activation (PDE inhibition)” value was 15.7% (inactive).
As for `CCCN1CCC[C@H](c2cccc(O)c2)C1`, the Potency result is “inactive”.
On to `O=c1cccc2n1CC1CNC[C@H]2C1`, for which the Potency result was “inactive”.
Same read-out and setting: the entry for `CCCN1CCO[C@@H]2c3cc(O)ccc3OC[C@H]21` is “inactive”.
With `c1ccc2sc(C3(N4CCCCC4)CCCCC3)cc2c1`, the “activation (PDE inhibition)” value is 26.2% (inactive).

Test system in the next assay: not listed separately
The assay can be described thus: Cellular Toxicity (caspase-3) HepG2 (AID 654).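 Note: cells exposed to compound for 16 hours before reading; 0% = DMSO alone and 100% = caspase signal from 100 µM tamoxifen.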 The settings on record: HepG2 caspase-3 activation, luminescence, 0% = DMSO only, 100% = tamoxifen; series mostly up to 92.2 µM; caspase-3 activation: at the top concentration. The gist of the method: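 Concentration-response AC50 values reflect caspase-3/7 induction in HepG2 cells after 16 hours of compound exposure, quantified by luminescence from liberated aminoluciferin and referenced to 100 uM tamoxifen as full stimulation.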
For `CN(C)NC(=O)CCC(=O)O`, the “caspase-3 activation” value was -0.208% (inactive).
The same measure, in the same setting: the figure for `CCCCC(CC)COC(=O)c1ccccc1C(=O)OCC(CC)CCCC` (stereo unspecified) is -0.342% (inactive).
As for `Nc1ccc(Sc2ccc(N)cc2)cc1`, the “caspase-3 activation” value was 1.43% (inactive).

Test system in another assay: not listed separately
Briefly: Cellular Toxicity (caspase-3) Jurkat (AID 655).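 Note: cells exposed to compound for 16 h at 37 °C before reading.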 The settings on record: Jurkat caspase-3 activation, luminescence, DMSO = 0%, tamoxifen = 100%; series mostly up to 92.2 µM; caspase-3 activation: at the top concentration. The gist of the method:
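Caspase 3/7 activation is scored as increased luminescence in Jurkat cells cultured with compound for 16 hours in complete medium. AC50 values come from Hill fits of qHTS concentration-response data normalized to DMSO and 100 uM tamoxifen controls.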
Take `CN(C)NC(=O)CCC(=O)O`: the “caspase-3 activation” value was -2.41% (inactive).
Same read-out and setting: the figure for `CCCCC(CC)COC(=O)c1ccccc1C(=O)OCC(CC)CCCC` (stereo unspecified) is -0.993% (inactive); for `Nc1ccc(Sc2ccc(N)cc2)cc1` it is 0.185% (inactive).

Test system in the next assay: not listed separately
The assay can be described thus: Cellular Toxicity (caspase-3) HUV-EC-C (AID 656). The settings on record: HUV-EC-C cells, caspase-3 activation (apoptosis), vehicle = 0, 100 µM tamoxifen = 100%; series mostly up to 92.2 µM; caspase-3 activation: at the top concentration. The gist of the method:
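Read-out: luminescence proportional to caspase 3/7 activity, measured 20 min after adding Caspase-Glo 3/7 reagent. Cells (HUV-EC-C) had received compound for 16 hr at 37°C. Increases relative to DMSO and 100 uM tamoxifen gave concentration-response AC50 values.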
Consider `CN(C)NC(=O)CCC(=O)O`, for which the “caspase-3 activation” value is -5.91% (inactive).
Turning to `CCCCC(CC)COC(=O)c1ccccc1C(=O)OCC(CC)CCCC` (stereo unspecified), the “caspase-3 activation” value is -8.13% (inactive).
On to `Nc1ccc(Sc2ccc(N)cc2)cc1`, for which the “caspase-3 activation” value is -2.77% (inactive).

Test system in another assay: not listed separately
The assay can be described thus: Cellular Toxicity (caspase-3) SHSY5Y (AID 657). To be noted: SH-SY5Y caspase-3 activation, DMSO zero, 10 µM staurosporine = 100%; series mostly up to 91.7 µM; caspase-3 activation: at the top concentration. The procedure, abridged:
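Cells plated and incubated 5 h at 37 °C, dosed over a concentration range, incubated 16 h, then given Caspase-Glo 3/7 reagent for 1 h at room temperature before luminescence reading. Staurosporine (10 uM) defined full stimulation.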
For `CN(C)NC(=O)CCC(=O)O`, the “caspase-3 activation” value was -1.23% (inactive).
Consider `CCCCC(CC)COC(=O)c1ccccc1C(=O)OCC(CC)CCCC` (stereo unspecified), for which the “caspase-3 activation” value is 0.29% (inactive).
Still for that read-out and setting: the figure for `Nc1ccc(Sc2ccc(N)cc2)cc1` is 4.41% (inactive).

Test system in a further assay: not listed separately
The assay can be described thus: Cellular Toxicity (caspase-3) BJ (AID 658). The settings on record: BJ fibroblasts, luminescence, normalized: DMSO 0%, staurosporine 100%; series mostly up to 91.7 µM; caspase-3 activation: at the top concentration. The procedure, abridged:
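Plated BJ cells (1000/well) rested 5 hr, received compound for 16 hr at 37 °C, then Caspase-Glo 3/7 reagent for 1 hr at room temperature before luminescence reading.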
Turning to `CN(C)NC(=O)CCC(=O)O`, the “caspase-3 activation” value was -0.59% (inactive).
Still for that read-out and setting: the figure for `CCCCC(CC)COC(=O)c1ccccc1C(=O)OCC(CC)CCCC` (stereo unspecified) is -0.84% (inactive); for `Nc1ccc(Sc2ccc(N)cc2)cc1` it is -0.0785% (inactive).

Test system in a further assay: not listed separately
The assay can be described thus: Cellular Toxicity (caspase-3) MRC-5 (AID 659). The settings on record: MRC-5 cells, luminescence, normalized: DMSO 0%, 10 µM staurosporine 100%; series mostly up to 91.7 µM; caspase-3 activation: at the top concentration. The procedure, abridged:
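Apoptosis readout in MRC-5 cells: luciferase light generated after caspase 3/7 cleaves a peptide-aminoluciferin substrate, measured post 16 hr compound incubation at 37 °C.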
Regarding `CN(C)NC(=O)CCC(=O)O`, the “caspase-3 activation” value is 0.0765% (inactive).
Still for that read-out and setting: then `CCCCC(CC)COC(=O)c1ccccc1C(=O)OCC(CC)CCCC` (stereo unspecified), with -0.651% (inactive); and `Nc1ccc(Sc2ccc(N)cc2)cc1`, with 0.333% (inactive).

Test system in a further assay: not listed separately
Briefly: Cellular Toxicity (caspase-3) Mesangial (AID 660).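 Note: cells exposed to compound for 16 h before the caspase read.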 To be noted: mesangial cells, normalized: DMSO 0%, 100 µM tamoxifen 100%; series mostly up to 91.7 µM; caspase-3 activation: at the top concentration. The procedure, abridged:
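AC50 values come from Hill-equation fits of caspase 3/7 activation, measured as Caspase-Glo luminescence in human glomerular mesangial cells exposed to compound for 16 h at 37 °C; 100% set by 100 uM tamoxifen.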
For the compound `CN(C)NC(=O)CCC(=O)O`, the “caspase-3 activation” value was 0.488% (inactive).
`CCCCC(CC)COC(=O)c1ccccc1C(=O)OCC(CC)CCCC` (stereo unspecified): the “caspase-3 activation” value was -0.399% (inactive).
For the compound `Nc1ccc(Sc2ccc(N)cc2)cc1`, the “caspase-3 activation” value is -0.0655% (inactive).

Test system in the next assay: not listed separately
Briefly: Cellular Toxicity (caspase-3) SK-N-SH (AID 661). The settings on record: SK-N-SH caspase-3 activation, qHTS, DMSO as zero, staurosporine as full; series mostly up to 91.7 µM; caspase-3 activation: at the top concentration. The procedure, abridged:
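Apoptosis readout in SK-N-SH neuroblastoma: Caspase-Glo 3/7 luminescence following 16 hr treatment in complete culture medium. Normalization used DMSO and 10 uM staurosporine controls.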
Turning to `CN(C)NC(=O)CCC(=O)O`, the “caspase-3 activation” value was -1.09% (inactive).
For the compound `CCCCC(CC)COC(=O)c1ccccc1C(=O)OCC(CC)CCCC` (stereo unspecified), the “caspase-3 activation” value was -1.28% (inactive).
As for `Nc1ccc(Sc2ccc(N)cc2)cc1`, the “caspase-3 activation” value is 0.0709% (inactive).

Test system in a further assay: not listed separately
Briefly: Cellular Toxicity (caspase-3) H-4-II-E (AID 663).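 Note: cells exposed to compound for 16 hr before readout.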 To be noted: H-4-II-E rat hepatoma, scaled: DMSO 0%, 100 µM tamoxifen 100%; series mostly up to 92.2 µM; caspase-3 activation: at the top concentration. The procedure, abridged:
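Caspase 3/7 activation measured in H-4-II-E cells in complete culture medium after 16 hr treatment at 37 °C, using luciferase-coupled substrate readout; AC50 values come from Hill-equation fits of normalized concentration-response data.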
With `CN(C)NC(=O)CCC(=O)O`, the “caspase-3 activation” value is -0.506% (inactive).
As to `CCCCC(CC)COC(=O)c1ccccc1C(=O)OCC(CC)CCCC` (stereo unspecified), the “caspase-3 activation” value was 0.0501% (inactive).
For `Nc1ccc(Sc2ccc(N)cc2)cc1`, the “caspase-3 activation” value was 0.971% (inactive).
